About 79,000 compounds went through this panel and 15% of them were active in at least one assay; those are over-represented in the sample as a whole. Calls of active or inactive are those of the source. Rule as the data show it: active = growth inhibition above about 70%; inactive = the rest.
Tests used:
[1] = NCI Yeast Anticancer Drug Screen. Data for the rad50 strain (AID 155);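 also: 0% = growth of vehicle-only cultures of the same strain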; details: S. cerevisiae rad50 strain growth inhibition; at 50.0 µM; stronger effect = higher value
In short: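 Compounds were tested on a yeast strain with an engineered DNA damage repair alteration; the reported value is growth inhibition normalised to vehicle treatment.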

[2] = NCI Yeast Anticancer Drug Screen. Data for the mec2-1 strain (AID 157); details: S. cerevisiae mec2-1 strain, at 50.0 µM, stronger effect = higher value
In short: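 Strain: mec2-1 (DNA repair/cell cycle alteration). Compound exposure, then growth measured; inhibition expressed relative to vehicle.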

[3] = NCI Yeast Anticancer Drug Screen. Data for the sgs1 mgt1 strain (AID 161);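 also: 0% = growth of cultures given vehicle only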; details: S. cerevisiae sgs1 mgt1 strain, at 50.0 µM, stronger effect = higher value
In short: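 Test agents were incubated with a DNA-repair-mutant yeast strain. Growth was then read and compared against vehicle-treated controls.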

[4] = NCI Yeast Anticancer Drug Screen. Data for the cln2 rad14 strain (AID 165);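 also: 0% = growth equal to vehicle treated cultures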; details: S. cerevisiae cln2 rad14 strain, at 50.0 µM, stronger effect = higher value
In short: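 Compounds are applied to the cln2 rad14 yeast strain, and growth is then compared with that of vehicle-treated cultures to give inhibition.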

[5] = NCI Yeast Anticancer Drug Screen. Data for the bub3 strain (AID 167); details: S. cerevisiae bub3 mutant strain, at 50.0 µM, stronger effect = higher value
In short: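 Growth of a checkpoint-deficient yeast mutant is measured after compound exposure. Values represent inhibition relative to vehicle.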

[6] = NCI Yeast Anticancer Drug Screen. Data for the mlh1 rad18 strain (AID 175); details: S. cerevisiae mlh1 rad18 strain growth inhibition; at 50.0 µM; stronger effect = higher value
In short: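 Read-out is yeast growth inhibition, calculated against vehicle-only controls. The compound was applied to a strain engineered with DNA damage repair alterations.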

Measured: growth inhibition

CCCCC(CC)CN(CC(CC)CCCC)C(=O)C(C)OC(=O)C(CC)CCCC (stereo unspecified)
inactive: [1] 3.7% | [2] 6.1% | [3] 18% | [4] -4.3% | [5] 14.8% | [6] 16.9%

c1ccc2c3c(ccc2c1)CCCC3
inactive: [1] 7.5% | [2] -2.15% | [3] 2.9% | [4] -8% | [5] 15.9% | [6] 0.7%

Cc1cc2nnn(-c3ncccc3[N+](=O)[O-])c2cc1C
inactive: [1] 5% | [2] 5.85% | [3] -5.2% | [4] 17.8% | [5] 9.8% | [6] 19.4%

CCOC(=O)C(N)C(O)c1ccncc1 (stereo unspecified)
inactive: [1] -8% | [2] -2.45% | [3] -4.25% | [4] -19.8% | [5] 1.5% | [6] 2.2%

NC(=O)C(N)Cc1ccc(OCc2ccccc2)c(OCc2ccccc2)c1 (stereo unspecified)
inactive: [1] 1.4% | [2] 3.35% | [3] 7.3% | [4] -12.8% | [5] 2.45% | [6] 26.2%

O=c1cc(CCl)nc2c3ncn(C4OC(CO)C(O)C4O)c3ncn12 (stereo unspecified)
inactive: [1] -11.8% | [2] -16.5% | [3] -0.25% | [4] -5.95% | [5] -8.15% | [6] -0.55%

O=C1OC(c2ccccc2)(C2(c3ccccc3)C=C(c3ccccc3)C(=O)O2)C=C1c1ccccc1 (stereo unspecified)
inactive: [1] 39.2% | [2] -3% | [3] 0.7% | [4] -3.8% | [5] 5.3% | [6] 3.15%

O=C(Nc1cccc(Cl)c1)Nc1ccc(Sc2ccc(Cl)cc2)o1
active: [3] 70.6%
inactive: [1] 55.1% | [2] 7% | [4] 29.9% | [5] 47.6% | [6] 69.8%

Nc1[nH]c(=S)[nH]c(=O)c1N=O
inactive: [1] -2.75% | [2] -2.55% | [3] -5.75% | [4] -14.7% | [5] -4.1% | [6] 3.95%

O=C(O)c1csc(C(=O)O)c1
inactive: [1] 8.5% | [2] -1.1% | [3] 9.05% | [4] 2.3% | [5] 12.4% | [6] 8.35%

Cc1ccc(NC(=O)CC2SC(=Nc3cccc(Cl)c3C)NC2=O)cc1 (stereo unspecified)
inactive: [1] 30.9% | [2] 27.9% | [3] 41.5% | [4] 28.7% | [5] 26.1% | [6] 11%

C=CCOC(=O)NC(CCC(N)=O)C(=O)O (stereo unspecified)
inactive: [1] 19.7% | [2] 1.1% | [3] 14.7% | [4] 9.5% | [5] -1% | [6] 16.3%

CSc1nc(C=O)nc(SC)n1
inactive: [1] 1.25% | [2] -12% | [3] 9.1% | [4] -11.3% | [5] 3.45% | [6] -17.1%

CCCCNC(=O)C1CCC(CC2CCCCC2)CC1 (stereo unspecified)
inactive: [1] 22.8% | [2] 28.7% | [3] 12.5% | [4] -3.3% | [5] 18.4% | [6] 10.6%

Nc1ccc(COCCOCc2ccc(N)cc2)cc1
inactive: [1] -4.35% | [2] 1.7% | [3] -4.25% | [4] -5.6% | [5] 2.8% | [6] 17.4%

O=c1[nH]cc(CCOCc2ccccc2)c(=O)[nH]1
inactive: [1] -4.3% | [2] -8.15% | [3] 0.3% | [4] 34.2% | [5] -10.4% | [6] -17%

Cc1nc(N)nc(C)c1N=Nc1cc(Cl)cc(Cl)c1
inactive: [1] -27.1% | [2] 4.15% | [3] -2.2% | [4] -32.9% | [5] 10.2% | [6] -7.85%

CCn1c(C)nc([N+](=O)[O-])c1Sc1ncn[nH]1
inactive: [1] 10.2% | [2] -10.3% | [3] 11.2% | [4] 5.1% | [5] -7.05% | [6] -59.7%

Brc1cccc(Br)n1
inactive: [1] -6.45% | [2] -6.15% | [3] -7.55% | [4] 7.4% | [5] 2.1% | [6] 4.05%

O=C(O)c1nc(-c2ccc(S(=O)(=O)O)cc2)[nH]c1C(=O)O
inactive: [1] -7.15% | [2] -0.25% | [3] 14% | [4] -24.8% | [5] -6.05% | [6] -3.6%

COC(=O)C1(CC(=O)c2ccc(F)cc2)NC(=S)NC(=O)C1C#N (stereo unspecified)
inactive: [1] 14.6% | [2] 2% | [3] -8.3% | [4] -13.1% | [5] -34% | [6] -1.7%

OC(CC(O)(C(F)(F)F)C(F)(F)F)c1cccs1 (stereo unspecified)
inactive: [1] -1.95% | [2] 13.6% | [3] 4.6% | [4] 51.5% | [5] -5.45% | [6] 12.9%

C/C(=N\NC(=O)c1ccncc1)c1cccc(Br)c1
inactive: [1] 12% | [2] 13.9% | [3] 5.35% | [4] 6.6% | [5] 5.35% | [6] 11.8%

NC(=S)N/N=C1\CCCC1C(O)(C(F)(F)Cl)C(F)(F)Cl (stereo unspecified)
inactive: [1] 65.3% | [2] 17.6% | [3] 56.1% | [4] 35% | [5] 29.9% | [6] 62.5%

COC(=O)c1ccc(C[P+](c2ccccc2)(c2ccccc2)c2ccccc2)cc1
inactive: [1] 15.5% | [2] 7.75% | [3] 44.3% | [4] 40.2% | [5] 0.95% | [6] 43.1%

CCC(CC)COC(=O)c1ccccc1C(=O)OCC(CC)CC
inactive: [1] -18.9% | [2] -33.3% | [3] -0.35% | [4] 3.6% | [5] -2.75% | [6] -16%

CC(O)C(F)(F)F (stereo unspecified)
inactive: [1] 18.2% | [2] -8.8% | [3] 7.65% | [4] 15.9% | [5] -3.75% | [6] 21.8%

[Cl][Sn]1([Cl])[CH2]CCCCCCCCCC[CH2][Sn]([Cl])([Cl])[CH2]CCCCCCCCCC[CH2]1
inactive: [1] -12.9% | [2] 1.2% | [3] 9.65% | [4] -12.7% | [5] -13.6% | [6] -25.5%

C/C(=C\CNc1ncnc2c1ncn2C1CCCCO1)COP(=O)(O)O (stereo unspecified)
inactive: [1] 19.6% | [2] 6.4% | [3] 19.6% | [4] 22.2% | [5] -4.8% | [6] 27.9%

C[N+](C)(C)/C=C/c1ccccc1
inactive: [1] 30.8% | [2] -8.2% | [3] 21% | [4] -11.3% | [5] 0.2% | [6] 38.9%

Oc1ccc(Cl)c2cccnc12
active: [1] 98.9% | [2] 99.5% | [3] 99.2% | [4] 97.8% | [5] 99.3% | [6] 97.7%

CCCCCCCCCCCCCCCCn1/c(=N\N=O)sc2ccccc21
inactive: [1] -9.65% | [2] -17.9% | [3] -8.4% | [4] 11.6% | [5] -0.4% | [6] -0.25%

CC(c1ccccc1)n1cnc2c(N(CCO)CCO)ncnc21 (stereo unspecified)
inactive: [1] 2.5% | [2] -1.6% | [3] 9.45% | [4] -4.05% | [5] 9.85% | [6] 11.7%

Nc1ccc(/C=C/c2ccc(N)cc2)cc1
inactive: [1] 9.05% | [2] -0.95% | [3] -1.4% | [4] -1.25% | [5] 8.9% | [6] 5.05%

O=c1n(CCCN2CCN(c3cccc(Cl)c3)CC2)nc2ccccn12
inactive: [1] 45.9% | [2] 11.4% | [3] 21.9% | [4] 19.8% | [5] -1.4% | [6] 8.35%

c1c[nH]c(C2=NCCCCC2)c1
inactive: [1] 1.85% | [2] -6.95% | [3] 2.2% | [4] -3% | [5] -5.2% | [6] -29.1%

Nc1nc2nc(Br)[nH]c2c(=O)[nH]1
inactive: [1] -5.5% | [2] -7.9% | [3] -29.3% | [4] -17.2% | [5] -14.2% | [6] -33.9%

C/C(N=NC(=S)N1CC(C)OC(C)C1)=C1\C=CC=CN1O (stereo unspecified)
inactive: [1] -7.3% | [2] -2.15% | [3] 11.8% | [4] 12.3% | [5] 13.8% | [6] 8.85%

CN(C)NC(=S)NC12CC3CC(CC(C3)C1)C2
inactive: [1] -15.3% | [2] -5.25% | [3] -10.2% | [4] -18.9% | [5] -2.8% | [6] 11.8%

CN(C)C(=O)Nc1cccc2c(NC(=O)N(C)C)cccc12
inactive: [1] -1.4% | [2] 4.4% | [3] 10.7% | [4] 11.9% | [5] -4.45% | [6] -1.55%

CSc1nc(SC)c(Cl)c(C(Cl)Cl)n1
inactive: [1] 32.2% | [2] 59.2% | [3] 68.8% | [4] 7.3%
active: [5] 74.8% | [6] 75%

From PubChem BioAssay (NCI)
